Laboratory results as given in PubChem BioAssay (NCATS).
Inconclusive results are not listed. Where a call stands in place of a potency, no number is given. The source made the active and inactive calls. The call rests on the fitted dose curve; in most records, active means well fitted cell-killing curve with a large enough effect; inconclusive means small, poorly fitted or top-dose-only effect; inactive means flat fitted curve, though single readings scatter.

assay: Cell Viability - LYMP1-002 - Assay at 40 hr (AID 994); conditions: LYMP1-002 lymphoblastoid cell viability; series mostly up to 92.2 µM; further: nearly all actives have a fitted effect of over 60% in size
From the text: NIH Chemical Genomics Center [NCGC]
NIH Molecular Libraries Screening Centers Network [MLSCN]
National Institutes of Environmental Health Sciences [NIEHS]
National Toxicology Program [NTP]
We have developed a 1536-well cell-based assay for quantitative high throughput screening (qHTS) against a number of cell lines to determine in vitro cytotoxicity of small molecules. This particular assay uses a human lymphoblastoid cell line (LYMP1-002) purchased from Coriell Institute for Medical Research.
NCGC Assay Protocol Summary:
The CellTiter-Glo luminescent cell viability assay (Promega) is a homogeneous method to measure the number of viable cells in culture. The end point readout of this assay is based on quantitation of intracellular ATP, an indicator of metabolic activity, using the luciferase reaction. Luciferase catalyzes the oxidation of beetle Luciferin to oxyluciferin and light in the presence of ATP. The luminescent signal is proportional to amount of ATP present.
Using the CellTiter-Glo luminescent cell viability assay, the amount of cellular ATP was measured in the lymphoblastoid cell line with complete culture medium following compound treatment for 40 hours. The assay was performed in opaque white Kalypsys 1536-well plates. In the screen, tetraoctylammonium bromide was used as positive control. Library compounds were measured for their ability to cause acute toxicity in the cell line, as reflected by a decrease in intracellular ATP levels, in a concentration-dependent manner. […] AC50 values were determined from concentration-response data modeled with the standard Hill equation.
qHTS protocol for CellTiter Glo lymphoblastoid cellular assay
[Step] [Parameter] [Value] [Description]
1. Reagent; 5 uL; 2500 lymphoblastoid cells/well
2. Time; 5 hr; 37 C incubation
4. Controls; 23 nL; Tetraoctylammonium bromide 6.4pM to 92 uM
5. Time; 40 hr; 37 C incubation
6. Reagent; 5 uL; CellTiter Glo reagent
7. Time; 30 min; Room Temperature
8. Detection; Luminescence; Viewlux plate reader
Keywords: cell viability, cytotoxicity, lymphoblastoid cell line, luminescence, NTPHTS, NTPHTS_NCGC, NIEHS, DSSTox, MLSMR, MLSCN, NIH Roadmap, qHTS, NCGC
Potency means the concentration at half of the fitted maximal effect.

SMILES	Potency
Oc1cc2c(cc1O)[C@H]1c3ccc(O)c(O)c3OC[C@@]1(O)C2	50.1 µM (active)
CCCCNCC	inactive
c1ccc2ncccc2c1	inactive
Cc1ccc(C(=O)O)cc1[N+](=O)[O-]	inactive
COc1cc(-c2ccc(N=C=O)c(OC)c2)ccc1N=C=O	inactive
C=CC(=O)OCCCCCCOC(=O)C=C	39.8 µM (active)
CCCC(=O)OC(=O)CCC	inactive
O=C(Cl)c1ccc([N+](=O)[O-])cc1	inactive
Oc1cc(Cl)cc(Cl)c1Cl	inactive
CCCCCCCCC1CO1 (stereo not given)	inactive
CCOC(=O)C1OC1c1ccccc1 (stereo not given)	inactive
c1ccc(CSCc2ccccc2)cc1	inactive
CCCCCCc1ccc(-c2ccc(C#N)cc2)cc1	inactive
C/C=C/C=C/C=O	inactive
S=C(NC1CCCCC1)NC1CCCCC1	inactive
Nc1ccc2c(c1)C(=O)c1ccccc1C2=O	inactive
O=CC(=O)c1ccccc1	inactive
O=C(OCC1CO1)C1CCCCC1C(=O)OCC1CO1 (stereo not given)	39.8 µM (active)
O=C(O)c1cc(N=Nc2ccc([N+](=O)[O-])cc2)ccc1O	inactive
CC(=O)CC(=O)Nc1ccccc1	inactive

SMILES	Potency
CC(/C=C/C=C(C)/C=C/C(=O)O)=C\C=C\C=C(C)\C=C\C=C(C)\C=C\C(=O)O	inactive
c1ccc(SCCSc2ccccc2)cc1	inactive
c1ccncc1	inactive
CCCCC(CC)COC(=O)COc1ccc(Cl)cc1Cl (stereo not given)	inactive
c1ccc(Nc2cccc3ccccc23)cc1	inactive
C1CCCNCC1	inactive
Cc1ccc(S(N)(=O)=O)cc1	inactive
Brc1ccc(-c2ccccc2)cc1	inactive
Nc1cnn([C@@H]2O[C@H](CO)[C@@H](O)[C@H]2O)c(=O)n1	inactive
CCC(Cl)CC(Cl)C(Cl)C(Cl)C(Cl)C(C)Cl (stereo not given)	inactive
COc1ccc(C(=O)Nc2ccccc2)cc1[N+](=O)[O-]	inactive
Nc1ccccc1O	inactive
OC1CCCCC1	inactive
Oc1c(Cl)cc(Cl)c(Cl)c1Cl	inactive
CCCCCCN	inactive
CC(=O)c1ccc(Cl)c(Cl)c1Cl	inactive
Cc1c(N)cccc1Cl	inactive
c1c[nH]cn1	inactive
O=[N+]([O-])c1ccccc1Nc1ccccc1	inactive
Brc1cc(Oc2cc(Br)c(Br)c(Br)c2Br)c(Br)c(Br)c1Br	inactive
